According to article PMC5540273 (PLoS ONE, 2017):

Key:
Conditions in all cases: concentration: 1 μM, replicates: in singlicate; n = 1
MAST1 = system: MAST1
MEK1 = system: T1, MEK1
T1 construct: gene MAP2K1

MEK2 = system: T2, MEK2
T2 construct: gene MAP2K2

MEK3 = system: T3, MEK3
T3 construct: gene MAP2K3

MEK4 = system: T4, MEK4
T4 construct: gene MAP2K4

MEK5 = system: T5, MEK5
T5 construct: gene MAP2K5

MEK6 = system: T6, MEK6
T6 construct: gene MAP2K6

MELK = system: MELK
MERTK = system: MERTK
MET = system: MET
MINK = system: T7, MINK
T7 construct: gene MINK1

MKK7 = system: MKK7
MKNK1 = system: MKNK1
MKNK2 = system: MKNK2
MLCK = system: T8, MLCK
T8 construct: gene MYLK3

MLK1 = system: T9, MLK1
T9 construct: gene MAP3K9

MLK2 = system: MLK2
MLK3 = system: MLK3
MRCKA = system: MRCKA
MRCKB = system: T10, MRCKB
T10 construct: gene CDC42BPB
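Also: KINOMEscan kinase panel screen.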

| Structure (SMILES) | %Inh (MAST1) | %Inh (MEK1) | %Inh (MEK2) | %Inh (MEK3) | %Inh (MEK4) | %Inh (MEK5) | %Inh (MEK6) | %Inh (MELK) | %Inh (MERTK) | %Inh (MET) | %Inh (MINK) | %Inh (MKK7) | %Inh (MKNK1) | %Inh (MKNK2) | %Inh (MLCK) | %Inh (MLK1) | %Inh (MLK2) | %Inh (MLK3) | %Inh (MRCKA) | %Inh (MRCKB) |
| --- | --- | --- | --- | --- | --- | --- | --- | --- | --- | --- | --- | --- | --- | --- | --- | --- | --- | --- | --- | --- |
| CC(=O)c1cccc(NC(=O)NC2CCN(c3ccnc(Nc4ccc(F)cc4)n3)C2)c1 (centres unmarked) [GSK1379710] | 30% | 6% | 16% | 9% | 57% | 34% | 9% | 12% | 40% | 0% | 11% | 0% | 27% | 0% | 0% | 0% | 0% | 3% | 20% | 0% |
| COc1ccc(CSc2nnc(-c3ccc4ncsc4c3)o2)cc1C(F)(F)F | 0% | 0% | 9% | 9% | 0% | 0% | 24% | 0% | 16% | 0% | 0% | 0% | 0% | 0% | 0% | 0% | 23% | 0% | 0% | 0% |
| O=C(Nc1n[nH]c2nc(-c3cccs3)c(Br)cc12)C1CC1 [SB-735297] | 26% | 0% | 0% | 34% | 99.3% | 68% | 0% | 15% | 15% | 0% | 28% | 0% | 46% | 39% | 90% | 0% | 0% | 0% | 16% | 0% |
| COC(=O)c1cccc(NC(=O)NC2CCN(c3ccnc(Nc4ccc(OC)cc4)n3)C2)c1 (centres unmarked) [GSK1379746] | 13% | 0% | 0% | 0% | 34% | 33% | 0% | 0% | 22% | 0% | 0% | 7% | 3% | 2% | 4% | 0% | 0% | 0% | 24% | 0% |
| COc1ccc(Nc2nccc(-c3ccc(NC(=O)c4cc5cc(F)ccc5[nH]4)cc3)n2)cc1 [GSK1229496] | 0% | 0% | 0% | 20% | 0% | 6% | 0% | 0% | 18% | 0% | 4% | 0% | 14% | 0% | 0% | 0% | 0% | 0% | 17% | 0% |
| CCc1ccc(-c2ccc3c(c2)-c2n[nH]cc2S(=O)(=O)N3C)cc1 | 0% | 10% | 86% | 13% | 0% | 8% | 0% | 9% | 0% | 0% | 2% | 0% | 0% | 0% | 16% | 13% | 16% | 0% | 0% | 6% |
| Cc1ccc(NC(=O)Nc2ccccc2)cc1-c1ccc(C(=O)Nc2ccncc2)cc1 [GSK1398471] | 0% | 0% | 0% | 0% | 23% | 4% | 8% | 11% | 40% | 4% | 3% | 23% | 3% | 0% | 0% | 0% | 0% | 4% | 5% | 24% |
| CCCCc1nn2ncccc2c1-c1ccnc(NC2CC2)n1 [GW684374] | 0% | 0% | 0% | 8% | 7% | 9% | 10% | 15% | 5% | 0% | 7% | 0% | 0% | 0% | 0% | 0% | 0% | 0% | 0% | 0% |
| COc1ccc(Nc2nccc(N3CCC(NC(=O)c4cc5ccccc5s4)C3)n2)cc1 (centres unmarked) [GSK1379738] | 0% | 0% | 0% | 0% | 23% | 10% | 0% | 0% | 0% | 0% | 0% | 26% | 22% | 11% | 0% | 0% | 0% | 0% | 12% | 0% |
| COc1ccc(-c2coc3ccc(-c4nnc(C)o4)cc23)cc1 | 0% | 0% | 4% | 0% | 1% | 0% | 0% | 0% | 8% | 0% | 0% | 0% | 0% | 0% | 0% | 0% | 5% | 1% | 0% | 0% |
